High-throughput results (PubChem BioAssay)
Insulin prom inh – TRM-6 insulin promoter activity inhibition; TRM-6 cells (human fetal islet line), insulin promoter-eGFP reporter, imaging; reporter expression induced with tamoxifen; inhibition, % at 2 µM; 130,000 compounds, 0.9% hits;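 active = inhibition above the mean plus 3 SD, with well images judged a real hit on visual review, cut at about 60% in these data, passing the limit was not always enough; inconclusive = inhibition over the cutoff but images rejected on review; inactive = inhibition not above the cutoff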
Autophagy HCS – modulators of autophagy; calls only at 10 µM (by protocol); AID 463193; 190,000 compounds, 0.98% hits; MEF GFP-LC3 puncta imaging; test concentration mostly 10 µM;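 active = percentage of spot-positive cells more than 3 SD above its plate mean, without a fluorescence outlier flag or 80% toxicity; inconclusive = no clear call, values can overlap the other calls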;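 note: spot-positive cell cutoff set from DMSO-treated cells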
HMGR II inh – blocks class II HMG-CoA reductase of Enterococcus faecalis | purified E. faecalis HMGR, NADPH absorbance 340 nm kinetic | inhibition, % at 10 µM | 190,000 compounds, 0.41% hits | AID 1066;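 active = inhibition above a set limit, the median over all tested compounds plus 3 SD, cut at about 9.5% in these data; inconclusive = no clear call, values can overlap the other calls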;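 note: enzyme runs in reverse so mevalonate oxidation gives rising NADPH absorbance; 0% = complete reaction with DMSO and 100% = background rate lacking mevalonate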
Ins promoter up – MIN6 insulin promoter up-regulation. 190,000 compounds, 0.3% hits. MIN6 insulin promoter-GFP reporter, high-content imaging; hits give high values. z-score at 5 µM. AID 1625;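 active = z-score above 3 at 5 µM with at least 500 cells counted in the well; inconclusive = wells under 500 cells, flagged as cytotoxic or low count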
* marks the source's active call; other numbers are inactive results; i = inactive; ? = inconclusive; . = no result shown; + = active, no number. Shown are actives, neighbours in structure and some others; about 1.9% of the full set was active somewhere.

SMILES	Insulin prom inh	Autophagy HCS	HMGR II inh	Ins promoter up
Nc1nc(NCCN2CCOCC2)nc(NCc2ccccc2)c1[N+](=O)[O-]	.	.	.	0.05
Clc1ccc(-c2csc(N3CCOCC3)n2)cc1	73*	i	-11	-0.08
Cc1ccc(C)c(NC(=O)Cc2ccc(S(=O)(=O)N3CCCCC3)s2)c1	.	i	-1	0.1
Cc1csc2c(SCC(=O)NNC(=O)C(Cl)Cl)ncnc12	.	.	.	-0.08
Fc1cccc(Nc2nc(Cl)nc(Cl)n2)c1	.	i	1	-0.25
Clc1nc2ccccc2nc1-c1ccccc1	.	.	.	-0.1
Cc1ccc(CNC(=O)c2ccccc2NC(=O)CSc2nnnn2C)cc1	.	+	-4	0
CCOc1cccc(C(=O)Nc2cccc(-c3nnc(-c4ccccc4)o3)c2)c1	-27	i	1	-1.6
Cc1ccc(Nc2ncnc(N)n2)cc1C	.	i	-2	-0.07
CN(NS(=O)(=O)c1ccc(Cl)cc1)c1nc(C(F)(F)F)nc2ccccc12	38	i	-6	-0.71
COc1ccc(CSc2nnc3n(C)c(=O)c4c5c(sc4n23)CCCC5)cc1	.	.	.	0.05
Cc1ccc(-n2ncc3c(N4CCCC4)ncnc32)c(C)c1	.	i	0	.
Cc1cccc(C)c1NC(=O)CN(C)CC(=O)Nc1ccccc1Oc1ccccc1	.	i	0	1.1
O=C(CCN1C(=O)C2C3C=CC(C3)C2C1=O)NCCc1ccccc1 (configuration not stated)	31	i	-3	-0.11
CCCC(=O)c1c(C)c2ccccc2n1C	16	i	-6	3*
O=C(CCCc1cccs1)Nc1nc(-c2ccc(F)cc2)cs1	7	i	-4	-0.88
CCN(CC)CCCN1CC(O)=C(c2nc3ccccc3s2)C1=N	66*	i	-4	-0.89
Cc1nc2ccc(S(=O)(=O)NCC(=O)N3CCCC(C)C3)cc2s1 (configuration not stated)	73*	i	3	-0.35
O=C(NCc1ccc2c(c1)OCO2)C1(S(=O)(=O)c2ccccc2)CC1	93*	i	0	.
CCCn1c(CN(C)Cc2ccccc2)nc2c1c(=O)n(C)c(=O)n2C	0	i	-3	-1.5
CCN(CC(=O)NC1CCS(=O)(=O)C1)c1ccc(S(C)(=O)=O)cc1[N+](=O)[O-] (configuration not stated)	-17	+	2	1.2
C=CCOC(=O)/C(=C/c1cccnc1)NC(=O)c1ccccc1	.	.	.	-0.03
Cc1ccc(Cn2nnc3c(=O)n(CC(=O)NCc4ccco4)cnc32)cc1	-81	i	20*	.
O=C(Nc1ccc([N+](=O)[O-])cc1)c1cc(-c2ccccn2)nc2c(Cl)cccc12	.	+	-1	-0.08
C(=C\c1ccccc1)/CNCC1CCCO1 (configuration not stated)	.	i	11*	-1.6
SMILES	Insulin prom inh	Autophagy HCS	HMGR II inh	Ins promoter up
CCN1CCN(CCNC(=O)c2ccc(/C=C3\Sc4ccccc4N(Cc4ccccc4F)C3=O)cc2)CC1	-45	+	2	-0.91
CCCNc1ncccc1C(N)=O	61*	i	-5	-0.5
COc1cccc(C(=O)NCc2n[nH]c(=S)n2-c2cccc(C)c2)c1	.	i	-1	0.95
Cc1ccc(Cn2cc(/C=N/Nc3ccc([N+](=O)[O-])cn3)c3ccccc32)cc1	.	+	3	2.3
Cc1ccc(C(=O)NCCc2ccncc2)cc1	-20	i	12*	.
O=C(CCCc1c[nH]c2ccccc12)NCC1COc2ccccc2O1 (configuration not stated)	.	i	0	-0.28
Cc1nc2ccccc2n1CC(O)COc1ccccc1Cl (configuration not stated)	?	i	11*	-1.6
O=c1/c(=C\c2cccn2-c2ccccc2)sc2nc3ccccc3n12	7	+	1	1.4
CCCN1C(=O)c2cccc3c(N4CCCCC4)ccc(c23)C1=O	-245	+	-1	.
CCOc1ncccc1C(=O)OCC(=O)Nc1c(C)cccc1C	-56	i	-1	-0.23
Cc1cc(C)n(C(=O)/C=C/c2cccs2)n1	.	.	.	-0.34
O=C(CO/N=C/c1cccc([N+](=O)[O-])c1)Nc1ccc2ccccc2c1	-3	i	1	0.69
Cc1cccc(OCC(=O)Nc2cc(C)on2)c1	38	i	0	.
COc1cc2c(O)c3c(c(-c4ccc5c(c4)OCO5)c2cc1OC)C(=O)OC3	-127	+	1	-2.4
COCCn1c(N)c(Sc2ccccc2[N+](=O)[O-])c(=O)[nH]c1=O	.	.	.	-0.17
CCC(CC)NCc1ccc2c(c1)c1ccccc1n2CC	-73	i	-2	-0.65
Cc1ccc(NC(=S)c2nc3ccccc3[nH]2)cc1	81*	i	-5	-1.1
COc1ccc(CC(=O)NCc2nc(-c3ccccc3)no2)cc1	.	i	-6	-0.08
O=C(Nc1nnc(SCc2ccc(F)cc2)s1)c1ccccn1	-47	i	-5	-2.4
c1ccc2nc(-c3ccc(N4CCOCC4)cc3)ccc2c1	.	i	2	1.5
Cc1ccc(-n2c(O)c(C=Nc3ccc4c(c3)OCO4)c3ccccc3c2=O)cc1C	.	+	-2	-2
CCOc1ccc(-c2c(C#N)c(N)nc3sc(C(=O)c4ccccc4)c(N)c23)cc1	.	.	.	9.1*
COC(CNc1ccc([N+](=O)[O-])c(NCC(OC)OC)c1C#N)OC	.	.	.	0.53
CCOc1ccc(-n2c(N)c(-c3nc4ccccc4n3C)c3nc4ccccc4nc32)cc1	.	+	0	0.08
CCN(CC)CCCOc1nc(C)nc2c1oc1ccccc12	7	i	-5	-0.46
SMILES	Insulin prom inh	Autophagy HCS	HMGR II inh	Ins promoter up
COc1ccc(-c2csc(NC(=S)NC(=O)c3ccco3)n2)cc1	-27	+	-3	-0.48
O=C(NNc1nc2cc3c(cc2s1)OCCO3)c1ccccc1	-5	i	-1	0.08
O=C(NCC(=O)N(Cc1cccs1)C(C(=O)NC1CCCCC1)c1ccco1)c1ccco1 (configuration not stated)	-203	i	-4	-0.12
O=C(c1ccc(F)cc1)N1CCCC(c2ccccc2)C1 (configuration not stated)	-39	i	13*	-0.77
Cn1cc(Br)c(C(=O)Nc2sc3c(c2C#N)CCC3)n1	.	.	.	-0.46
CC1CCCC(NC(=O)COC(=O)c2ccccc2NC(=O)c2ccco2)C1C (configuration not stated)	23	i	1	0.2
CC(C)c1ccc2c(c1)[C@H]1OCC[C@H]1[C@@H](c1cccs1)N2	-10	+	1	-0.37
